The record followed here is PubChem BioAssay (NCATS).

Records with an inconclusive call do not appear. A structure can be active in one record and inactive in another. Active and inactive are the calls of the source. Unless noted, the call rests on the fitted dose curve; in most records, active means well fitted inhibition curve with a large enough effect; inconclusive means small, poorly fitted or top-dose-only effect; inactive means flat fitted curve, though single readings scatter.

The test system of one experiment is AA1029. Description: qHTS profiling for inhibitors of Plasmodium falciparum proliferation (AID 504749). Further: nearly all actives have a fitted effect of over 60% in size. Further: potency means the concentration at half of the fitted maximal effect. Conditions: P. falciparum in erythrocytes, SYBR Green DNA, 72 h; series mostly up to 28.7 µM. In short, it runs like this: (§1)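 Three-day growth assay of blood-stage parasites in erythrocytes (0.3% parasitemia, 2.5% hematocrit) at 37 C, 5% CO2, quantified by SYBR Green DNA staining after overnight detergent lysis.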
For orientation: qHTS replaces the single test concentration by a dilution series.

The next experiment deals with AS120. The description is as above. Conditions: P. falciparum in erythrocytes, SYBR Green DNA, 72 h; series mostly up to 28.7 µM. In short, it runs like this:
as §1

In another experiment the test system is ATS189. Described as above. Conditions: P. falciparum in erythrocytes, SYBR Green DNA, 72 h; series mostly up to 28.7 µM. In short, it runs like this:
as §1

A further experiment relates to C2A. Described as above. Conditions: P. falciparum in erythrocytes, SYBR Green DNA, 72 h; series mostly up to 28.7 µM. In a few lines:
as §1

For another experiment, the system named is CP194. The description is as above. Conditions: P. falciparum in erythrocytes, SYBR Green DNA, 72 h; series mostly up to 28.7 µM. In short, it runs like this: as §1
Another experiment has as its system CP201. The description is as above. Conditions: P. falciparum in erythrocytes, SYBR Green DNA, 72 h; series mostly up to 28.7 µM. In a few lines:
as §1

In the next experiment the test system is CP203. The experiment is described as above. Conditions: P. falciparum in erythrocytes, SYBR Green DNA, 72 h; series mostly up to 28.7 µM. In short, it runs like this:
as §1

A further experiment deals with CP217. The experiment is described as above. Conditions: P. falciparum in erythrocytes, SYBR Green DNA, 72 h; series mostly up to 28.7 µM. In short, it runs like this: as §1
The subject of the next experiment is CP237. The description is as above. Conditions: P. falciparum in erythrocytes, SYBR Green DNA, 72 h; series mostly up to 28.7 µM. In short, it runs like this: as §1
Another experiment deals with CP250. The description is as above. Conditions: P. falciparum in erythrocytes, SYBR Green DNA, 72 h; series mostly up to 28.7 µM. In a few lines:
as §1

A further experiment deals with CP256. The experiment is described as above. Conditions: P. falciparum in erythrocytes, SYBR Green DNA, 72 h; series mostly up to 28.7 µM. In a few lines: as §1
A further experiment concerns CP268. Described as above. Conditions: P. falciparum in erythrocytes, SYBR Green DNA, 72 h; series mostly up to 28.7 µM. In a few lines:
as §1

A further experiment deals with CP305. The experiment is described as above. Conditions: P. falciparum in erythrocytes, SYBR Green DNA, 72 h; series mostly up to 28.7 µM. In a few lines: as §1
The test system of another experiment is CP325. The experiment is described as above. Conditions: P. falciparum in erythrocytes, SYBR Green DNA, 72 h; series mostly up to 28.7 µM. In short, it runs like this:
as §1

Another experiment relates to HB3. Described as above. Conditions: P. falciparum in erythrocytes, SYBR Green DNA, 72 h; series mostly up to 28.7 µM. In a few lines:
as §1

The next experiment deals with PC15. The description is as above. Conditions: P. falciparum in erythrocytes, SYBR Green DNA, 72 h; series mostly up to 28.7 µM. In short, it runs like this: as §1
In another experiment the test system is PC49. Described as above. Conditions: P. falciparum in erythrocytes, SYBR Green DNA, 72 h; series mostly up to 28.7 µM. In a few lines: as §1
Another experiment deals with TAB109. The description is as above. Conditions: P. falciparum in erythrocytes, SYBR Green DNA, 72 h; series mostly up to 28.7 µM. In short, it runs like this: as §1
In a further experiment the test system is CP297. The experiment is described as above. Conditions: P. falciparum in erythrocytes, SYBR Green DNA, 72 h; series mostly up to 28.7 µM. In short, it runs like this: as §1
Experiment [1] is described as follows: S16 Schwann cell PMP22 intronic element beta-lactamase assay (AID 624044; calls by dose curve; further: nearly all actives have a fitted effect of over 15% in size). Conditions: S16 rat Schwann cells, PMP22 element beta-lactamase FRET, 24 h; ratio activity, negative = inhibition: at 38.3 µM (top of the series). In short, it runs like this:
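Rat S16 Schwann cells with beta-Lac driven by a PMP22 intronic element, compound-treated 24 h at 37 °C. LiveBLAzer FRET B/G read: 460 nm normalized to potassium clavulanate vs DMSO; 535 nm FRET as viability; concentration-effect curves classified.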

`Cc1ccc(/C=C2/C(=O)C3(C)CCC2C3(C)C)cc1` (configuration not stated): the Potency entry in the experiment on AA1029, with AS120, in the experiment on ATS189, in the experiment on C2A, in the experiment with CP194 and in the experiment with CP201 was “inactive” throughout. In addition, the Potency entry in the experiment on CP203, with CP217, in the experiment on CP237, with CP250, in the experiment on CP256 and in the experiment on CP268 was “inactive” each time. The Potency result in the experiment on CP305, in the experiment on CP325, with HB3, in the experiment with PC15, in the experiment on PC49 and in the experiment with TAB109 was “inactive” throughout.

Take `Cc1ccccc1N1C(=O)c2cc(N)ccc2N/C1=C\F`: the Potency entry in the experiment with AA1029, in the experiment on AS120, with ATS189, with C2A, in the experiment on CP194 and with CP201 was “inactive” throughout. In addition, the Potency result in the experiment on CP203, with CP217, with CP237, in the experiment on CP250, with CP256 and in the experiment with CP268 was “inactive” each time. For the same compound, the Potency entry in the experiment on CP297, in the experiment on CP305, with CP325, in the experiment on HB3, with PC15 and with PC49 was “inactive” in each case. The Potency entry in the experiment with TAB109 was “inactive”.

As to `NC(=O)c1ncn(C2OC(CO)C(O)C2O)c1N` (configuration not stated), the Potency result (in experiment [1]; in the experiment with AA1029; with AS120; with ATS189; in the experiment with C2A; in the experiment with CP194) was “inactive” in each case. Moreover, the Potency entry in the experiment on CP201, with CP203, in the experiment with CP217, in the experiment on CP237, with CP250 and in the experiment on CP256 was “inactive” throughout. Besides, the Potency entry in the experiment with CP268, in the experiment on CP297, with CP305, with CP325, with HB3 and in the experiment on PC15 was “inactive” throughout. Also, the Potency result with PC49 and in the experiment on TAB109 was “inactive” each time.

As to `CCCC(=O)O[C@]1(C(=O)COC(C)=O)CC[C@H]2C3C[C@H](F)C4=CC(=O)C=CC4(C)[C@@]3(F)[C@@H](O)CC21C` (some centres not stated), the Potency entry in the experiment on AA1029, in the experiment with AS120, in the experiment on ATS189, with C2A, with CP194 and with CP201 was “inactive” in each case. Further, the Potency result in the experiment with CP203, in the experiment with CP217, with CP237, in the experiment on CP250, with CP256 and with CP268 was “inactive” in each case. Besides, the Potency result in the experiment with CP297, in the experiment on CP305, in the experiment on CP325, in the experiment on HB3, with PC15 and in the experiment with PC49 was “inactive” in each case. Also, the Potency entry in the experiment on TAB109 was “inactive”.

Consider `O=C(OC[C@@H]1O[C@@](O)(COC(=O)c2cccnc2)[C@H](OC(=O)c2cccnc2)[C@H]1OC(=O)c1cccnc1)c1cccnc1`, for which the Potency result (in experiment [1]; in the experiment on AA1029; in the experiment on AS120; with ATS189; in the experiment on C2A; in the experiment with CP194) was “inactive” in each case. Further, the Potency result in the experiment on CP201, with CP203, in the experiment on CP217, with CP237, with CP250 and with CP256 was “inactive” each time. Further, the Potency result in the experiment on CP268, in the experiment on CP297, in the experiment on CP305, in the experiment on CP325, in the experiment with HB3 and with PC15 was “inactive” each time. In addition, the Potency result in the experiment with PC49 is “inactive”.

Consider `CCN(CC)CC(=O)Nc1c(C)cc(C)cc1C`, for which the Potency entry (in experiment [1]; in the experiment on AA1029; in the experiment on AS120; in the experiment on ATS189; in the experiment with C2A; in the experiment on CP194) was “inactive” in each case. Moreover, the Potency result in the experiment with CP201, in the experiment with CP203, with CP217, in the experiment with CP237, in the experiment on CP250 and in the experiment on CP256 was “inactive” throughout. Besides, the Potency result in the experiment with CP268, in the experiment on CP297, in the experiment on CP305, in the experiment with CP325, in the experiment with HB3 and with PC15 was “inactive” throughout. Moreover, the Potency result in the experiment with PC49 and with TAB109 was “inactive” throughout.

As to `OCC(CO)NC1C[C@](O)(CO)[C@@H](O)[C@H](O)[C@H]1O` (some centres not stated), the Potency result (in [1]; in the experiment on AA1029; in the experiment on AS120; in the experiment on ATS189; in the experiment with C2A; in the experiment on CP194) was “inactive” in each case. Moreover, the Potency entry in the experiment with CP201, in the experiment with CP203, in the experiment on CP217, with CP237, with CP250 and with CP256 was “inactive” in each case. Moreover, the Potency result with CP268, in the experiment on CP297, in the experiment with CP305, with CP325, with HB3 and in the experiment with PC15 was “inactive” throughout. The Potency entry in the experiment with PC49 and with TAB109 was “inactive” in each case.

For `CCCCCOC(=O)Nc1nc(=O)n(C2O[C@H](C)[C@@H](O)[C@@H]2O)cc1F` (some centres not stated), the Potency result (in [1]; with AA1029; in the experiment on AS120; in the experiment with ATS189; in the experiment on C2A; in the experiment with CP194) was “inactive” throughout. For the same compound, the Potency result with CP201, with CP203, in the experiment on CP217, in the experiment on CP250, in the experiment with CP268 and in the experiment with CP297 was “inactive” throughout. The Potency entry in the experiment with CP305, in the experiment with CP325, in the experiment on HB3, with PC15, with PC49 and in the experiment with TAB109 was “inactive” throughout.

On to `OC[C@@H](O)C(O[C@@H]1O[C@@H](CO)[C@H](O)[C@H](O)[C@H]1O)[C@H](O)[C@@H](O)CO` (some centres not stated), for which the Potency result (in experiment [1]; in the experiment on AA1029; in the experiment on AS120; with ATS189; in the experiment with CP194; in the experiment on CP201) was “inactive” throughout. For the same compound, the Potency result in the experiment on CP203, in the experiment with CP217, in the experiment on CP237, in the experiment on CP250, in the experiment with CP256 and with CP268 was “inactive” each time. Moreover, the Potency entry in the experiment with CP297, with CP305, with CP325, in the experiment with HB3, with PC15 and in the experiment with PC49 was “inactive” each time. The Potency result with TAB109 is “inactive”.

Consider `CC(=O)N1CC(O)CC1C(=O)O` (configuration not stated), for which the Potency result (in [1]; with AA1029; with AS120; in the experiment on ATS189; in the experiment on C2A; in the experiment on CP194) was “inactive” each time. Also, the Potency entry in the experiment with CP201, in the experiment with CP203, in the experiment on CP217, in the experiment with CP237, in the experiment on CP250 and in the experiment on CP256 was “inactive” in each case. In addition, the Potency entry with CP268, with CP297, in the experiment with CP305, in the experiment on CP325, in the experiment on HB3 and in the experiment with PC15 was “inactive” each time. For the same compound, the Potency entry in the experiment on PC49 and in the experiment on TAB109 was “inactive” in each case.

In the case of `CNC1=CN(O)C(c2ccccc2)=c2cc(Cl)ccc2=N1`, the Potency entry (in [1]; in the experiment on CP237; with CP256; in the experiment with HB3; with PC15; in the experiment with PC49) was “inactive” in each case. Also, the Potency is 11.2 µM (active) and inactive in the experiment on AS120; 4.47 µM (active) in the experiment with ATS189; 4.26 µM (active) with CP194; 4.26 µM (active) and inactive in the experiment with CP201; 4.26 µM (active) with CP203; 4.26 µM (active) in the experiment on CP268. Moreover, the results for the Potency with CP297, in the experiment on CP305 and in the experiment with TAB109 were 4.26 µM (active), 1.69 µM (active) and 3.55 µM (active), respectively.
